This passage reports sensor-assay potency score (higher = more potent) results from the OligoGym collection.
Also: reference of the scale not given here.

The first assay addresses TULP4. In words: pooled miR-30 sensor sort-seq; sequence = guide strand. As to conditions: shRNA.
As for AACATTGTAGAACTTGACCATG, the sensor-assay potency score (higher = more potent) is -1.37.

With TTGTCTTATTCAACTTCTTTGA, the sensor-assay potency score (higher = more potent) was -0.83.

TTTGTCTTATTCAACTTCTTTG yielded a sensor-assay potency score (higher = more potent) of -1.04. As for TTAAAGTCACTCAAAGTCCTAG, the sensor-assay potency score (higher = more potent) came to 0.213. The same measure, in the same setting: under TTTCTGACTCTTCACTTTCTTC stands -1.27.

The target in another assay is TUSC2. The description is as above. As to conditions: shRNA.
Turning to TTGGTGACGATTGTCTCCTCAT, the sensor-assay potency score (higher = more potent) amounted to 0.0125. The same measure, in the same setting: under TAGAACATAGAGCCGCGGCGCG stands -1.07; under TCTCCTCATAGAACTCGTGAGC, -1.05; under TCTTGGTGACGATTGTCTCCTC, -0.566. Still for that read-out and setting: the figure for TTCTTGGTGACGATTGTCTCCT is -0.377; for ATTCTTATGCACTCGCCTCAGC it is -1.06. In turn, AAGCTTGCTCAGCTCCTGCTGC displayed a sensor-assay potency score (higher = more potent) of -0.817.

TCATCATAGAACATAGAGCCGC yielded a sensor-assay potency score (higher = more potent) of -0.771. On the same count and under the same terms, the figure for TCCTCATCATAGAACATAGAGC is -1.99; for TCATAGAACATAGAGCCGCGGC it is -0.488. The sequence AATCAGATTCTTATGCACTCGC showed a sensor-assay potency score (higher = more potent) of 0.0606. On the same count and under the same terms, under TGTCTCCTCATAGAACTCGTGA stands -0.468.
